This excerpt belongs to a sample that is enriched for hits.
NPR1 activator: GC-A stimulated cGMP production enhancers – HEK293 GC-A cells, cGMP TR-FRET, EC30 ANP, primary screen. Atrial natriuretic peptide receptor 1 (Homo sapiens), P16066. activation, % at 10 µM. 0% at EC30 ANP, 100% saturating ANP. AID 1671463, 2021. actives 0.14% (n = 370,000); in the data active = activation above about 40%
HDAC3 inh: HDAC3 deacetylase inhibitors, primary screen, biochemical, fluorescence, cell-free homogeneous. Histone deacetylase 3 (Homo sapiens), O15379. recombinant HDAC3, fluorogenic peptide/trypsin coupled. inhibition, % at 8.3 µM. actives 0.15% (n = 320,000); in the data active = inhibition above about 26%, passing the limit was not always enough
Target sequence (O15379 whole entry, looked up): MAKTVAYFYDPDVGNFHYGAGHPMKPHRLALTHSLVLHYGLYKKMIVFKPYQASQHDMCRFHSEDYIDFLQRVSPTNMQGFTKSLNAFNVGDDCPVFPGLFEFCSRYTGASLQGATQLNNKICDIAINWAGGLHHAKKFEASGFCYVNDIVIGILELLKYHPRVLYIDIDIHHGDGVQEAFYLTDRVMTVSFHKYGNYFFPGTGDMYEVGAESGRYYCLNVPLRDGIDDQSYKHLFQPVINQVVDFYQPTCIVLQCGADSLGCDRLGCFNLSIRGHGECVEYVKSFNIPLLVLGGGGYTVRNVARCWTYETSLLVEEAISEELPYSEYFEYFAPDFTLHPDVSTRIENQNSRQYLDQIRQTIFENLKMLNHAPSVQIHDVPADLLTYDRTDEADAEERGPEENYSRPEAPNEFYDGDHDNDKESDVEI
GC-B act: human GC-B receptor activators, primary screen, HEK293 GC-B cells, cGMP TR-FRET, EC30 CNP; Atrial natriuretic peptide receptor 2 (Homo sapiens), P20594; actives 0.11% (n = 370,000); 0% at EC30 CNP, 100% saturating CNP; activation, % at 10 µM;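 active = activation at 10 µM reaching about 35% in either raw or pattern-adjusted values, limit read from the data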
ALR inh: inhibitors of human ALR sulfhydryl oxidase, primary screen, biochemical, H2O2 detection, HRP-luminol luminescence, single point; AID 485317, 2010; purified ALR, DTT oxidation; FAD-linked sulfhydryl oxidase ALR (Homo sapiens), P55789; inhibition, % (no concentration beside the values); actives 3.8% (n = 290,000);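 active = mean replicate inhibition above about 79%, with every replicate also reaching it, limit read from the data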
An asterisk follows results filed as active; ? = inconclusive; · = no result given; ! = not active in a repeat.

SMILES	NPR1 activator	HDAC3 inh	GC-B act	ALR inh
CCOC(=O)CSC1=C(C#N)C(=O)NC(c2ccc(OC)cc2)S1 (centres undefined)	4.2	11.7	9.2	98.2*
CC(C)(C)CC(=O)Nc1cccc2c1CCCC2	1.2	-2.3	2.4	1.9
COC(=O)C1CN(CCc2ccccc2)CCS(=O)(=O)N1Cc1ccccc1F (centres undefined)	-1.9	·	-2.4	·
CC(/C=N\NC(=O)CSc1nnc(-c2ccc(Br)cc2)n1-c1ccccc1)=C\c1ccco1	-3.9	·	-10.2	·
Cc1ccc(Sc2cc(Cl)nc(N)n2)cc1	2.3	3.4	4.0	-3.2
Cc1ccccc1-c1nc(CS(=O)CC(=O)NCc2ccc3c(c2)OCO3)c(C)o1 (centres undefined)	0.7	11.5	-0.1	98.4*
CC(Cc1ccccc1)NC(=O)CN1C(=O)c2ccccc2S1(=O)=O (centres undefined)	3.9	-4.1	3.0	-1.9
CCOC(=O)c1sc(N)c(C#N)c1CSc1nc2ccc(C)cc2[nH]1	-27.8	5.4	-16.3	91.2*
CCCCOc1ccc(C(=O)CCN2CCCCC2)cc1	19.9	6.1	3.0	97.5*
CC(C)NC(=O)CSc1c2c(nc3ccccc13)CCCC2	4.2	4.9	1.4	75.9*
COc1cccc(-c2ccc(CC[C@H]3O[C@H]4CC[C@H](CO)O[C@H]4C[C@H]3NS(C)(=O)=O)cc2)c1	1.2	·	-3.2	·
COC(=O)C1CN(Cc2ccccc2)CCS(=O)(=O)N1Cc1cccc(Cl)c1 (centres undefined)	-12.2	·	-3.5	·
CC(C)[C@H](NC(=O)c1ccco1)C(=O)OCC(=O)c1ccc2c(c1)NC(=O)CO2	0.7	1.6	-6.0	99.6*
COc1ccc(C2C(=O)c3ccccc3C2=Nc2ccc(Br)cc2)cc1 (centres undefined)	-4.7	-6.4	0.0	-4.4
CC(CCc1ccccc1)NC(=O)COC(=O)c1cccnc1Cl (centres undefined)	0.7	-6.9	-1.1	0.1
CC(=O)Nc1ccc(S(=O)(=O)NCc2nc(-c3cccc(C)c3)no2)cc1	-0.1	-0.8	0.5	·
O=S1(=O)c2ccc(N3CCCC3)cc2Oc2ccccc2CN1Cc1cn(Cc2ccc(F)cc2)nn1	-0.4	·	-8.3	·
CC(C)CC(=O)Nc1ccc(Nc2ccccc2)cc1	3.1	1.9	3.5	98.8*
S=c1[nH]ncn1/N=C/c1ccccn1	3.7	15.3	-4.5	92.2*
COc1cccc(/C=C2\C(=O)C(=O)c3ccccc32)c1	12.7	0.0	-2.7	99.7*
Nc1nonc1-n1nnc(C(=O)N/N=C/c2ccccc2)c1CN1CCc2ccccc21	7.4	-4.5	-2.4	·
O=C(COC(=O)/C=C/c1cnc2ccccc2n1)NCC(F)(F)F	-4.4	-2.5	3.4	90.7*
C=CC[C@@H](CC(=O)N[C@@H](CO)Cc1ccccc1)C(=O)N[C@@H](COC(=O)[C@H](CC=C)CC(=O)OC(C)(C)C)Cc1c[nH]c2ccccc12	-9.6	39.4*	-7.3	-7.0
CC(C)C(C(=O)NCc1ccccc1)N1CCN(CCN2CCOCC2)CC1 (centres undefined)	0.6	·	11.4	·
Nc1c(C(=O)N2CCOCC2)sc(=S)n1-c1ccccc1	3.5	-0.3	2.6	92.6*
SMILES	NPR1 activator	HDAC3 inh	GC-B act	ALR inh
COc1cc(C(=O)c2ccccc2)c(OC)cc1C(=O)Nc1ccc(O)cc1	-1.6	-4.9	-3.5	99.7*
Cc1ccc2nc(C(C)(C)C)c(Cc3cccc(F)c3)n2c1	-3.0	·	-2.9	·
Cc1nn(-c2ccccc2)cc1/C=N/O	5.5	7.6	12.0	29.0
COc1cc2c(C(=O)N3CCN(c4ccccc4F)CC3)cn(C)c(=O)c2cc1OC	0.4	44.5*	-1.7	0.8
COc1ccc(N2CCN(c3ccc4nnc(CCC(=O)Nc5ccc(C)cc5)n4n3)CC2)cc1	-5.8	8.7	-10.1	91.7*
COc1cc(-c2c(C#N)c(=O)[nH]c3c2c(C)nn3-c2ccccc2)ccc1O	0.4	6.3	1.2	99.0*
CSc1nc(-c2ccccc2)nn1C(=O)c1ccccc1	0.2	?	10.7	13.8
Cc1nc2ncnn2c(N2CCCC(C(=O)Nc3ccc4c(c3)CCC4)C2)c1C (centres undefined)	0.5	3.0	-6.7	91.6*
COC(=O)C1=C(C)N(Cc2cccc(C(F)(F)F)c2)C(=NCC2CC2)NC1c1ccc(F)cc1 (centres undefined)	-19.7	·	-18.8	·
Cc1ccn2cc(-c3cccc(S(=O)(=O)N4CC(C)OC(C)C4)c3)nc2c1 (centres undefined)	-1.0	9.1	3.4	97.1*
CSc1nsc(SCC(=O)Nc2cccc(C(=O)O)c2)n1	3.5	1.0	2.2	6.9
Cc1ccc(Nc2ccc(C(=O)O)cc2N)cc1	-3.2	-9.4	-9.2	99.2*
CCN(CC)c1ccc(SS(=O)(=O)O)cc1	1.1	3.2	1.4	99.2*!
C/C(=N\NS(=O)(=O)c1ccc(Cl)cc1)c1ccc(O)cc1	1.4	2.1	-0.4	95.7*
O=C(CCCCCNC(=S)Nc1ccccc1)C[N+](=O)[O-]	-1.6	28.8*	-0.2	-4.7
CC1CCCCN1S(=O)(=O)c1ccc(C(=O)Nc2nnc(C3=COCCO3)o2)cc1 (centres undefined)	-1.2	-12.3	0.5	97.4*
COc1ccccc1NC(=O)Cc1nnc(SCC(=O)Nc2ccccc2F)n1C	2.3	-4.5	4.9	3.3
Oc1ccc(-c2cn3c(n2)SCC3)cc1O	-8.1	-5.0	-2.3	98.7*
CCCCCn1c(N2CCCC2)nc2c1c(=O)n(C)c(=O)n2C	-2.8	4.4	-0.5	97.9*
O=C(COC(=O)c1cc[n+]([O-])cc1)Nc1ccc(Br)cc1	1.4	1.9	-2.9	-1.1
CCc1sc(C(=O)Nc2nc(-c3ccccn3)cs2)cc1C	·	0.1	·	2.6
O=C(CCN1CCC2CCC(C2)C1)c1ccccc1 (centres undefined)	53.1*	·	-5.8	·
O=C1SC(SCc2ccccc2Cl)=N/C1=C\c1ccc(C(=O)O)cc1	3.1	-1.4	-2.6	100.5*
O=C(Nc1cccc(Cl)c1)c1ccc(NC2=NC3CS(=O)(=O)CC3S2)cc1 (centres undefined)	1.1	2.4	4.0	-7.5
CC(C)CSC1=NSC2=NC(=O)/C(=C\c3coc4ccccc4c3=O)C(=N)N12	7.5	9.5	-7.0	71.6
Cc1ccc(OC(=O)COc2ccccc2)c(-n2nc3ccccc3n2)c1	-8.1	3.4	-12.3	2.0
COC(=O)NCC(c1ccc2c(c1)OCO2)N1CCN(c2ccc(OC)cc2)CC1 (centres undefined)	2.4	5.0	-0.4	91.0*
COc1ccc(S(=O)(=O)NNC(N)=S)cc1	-0.5	1.8	-3.7	10.4
CC(=O)N1CC(=O)N=C1SCC(=O)Nc1nc(-c2ccccc2)c(-c2ccccc2)s1	-10.4	28.5*	-5.4	98.7*
